Structures can show the parent of a compound that is named as a salt.
Tested on: Salmonella enterica typhimurium
Experiment: growth AUC normalised to DMSO control (fraction of control); higher = less growth inhibition, active = hit call of the paper
Conditions: 20 µM;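 active = AUC significantly below DMSO controls by Student t-fit with adjusted P under 0.01; inactive = not significantly reduced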
How it was run: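 Hemin and NAD were added to the medium for Haemophilus parainfluenzae. All pathogens, after two anaerobic passages, were inoculated at a starting OD578 of 0.01 into pre-reduced mGAM plates with 20 μM compound and 1% DMSO under breathable seals, and OD578 was read hourly for 24 h in three biological replicates. AUC of each growth curve was obtained with the trapezoidal rule up to the exponential-to-stationary transition and normalised to DMSO controls from the same plate.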

| Compound | growth AUC normalised to DMSO control |
| --- | --- |
| Cn1c(=O)c2c(ncn2CC(O)CO)n(C)c1=O (stereo not given) [Diprophylline] | 0.986 (inactive) |
| CC(C)(C)NC[C@@H](O)COc1cccc2c1CCCC2=O [(+) Levobunolol hydrochloride] | 0.982 (inactive) |
| C[C@]12CCC(=O)C=C1CC[C@@H]1[C@@H]2[C@@H](O)C[C@@]2(C)[C@H]1CC[C@]2(O)C(=O)CO [Hydrocortisone] | 0.983 (inactive) |
| C#Cc1cccc(Nc2ncnc3cc(OCCOC)c(OCCOC)cc23)c1 [Erlotinib] | 1 (inactive) |
| O=C1CCC(N2C(=O)c3ccccc3C2=O)C(=O)N1 (stereo not given) [Thalidomide] | 0.994 (inactive) |
| CCOC(=O)C1=C(COCCN)NC(C)=C(C(=O)OC)C1c1ccccc1Cl (stereo not given) [Amlodipine] | 0.997 (inactive) |
| COc1ccc(CN(CCN(C)C)c2ccccn2)cc1 [Pyrilamine maleate] | 0.974 (inactive) |
| CN1CCCC(CC2c3ccccc3Sc3ccccc32)C1 (stereo not given) [Metixene hydrochloride] | 0.987 (inactive) |
| CC(C)/N=c1\cc2n(-c3ccc(Cl)cc3)c3ccccc3nc-2cc1Nc1ccc(Cl)cc1 [Clofazimine] | 0.99 (inactive) |
| NC(N)=Nc1nc(CSCC/C(N)=N/S(N)(=O)=O)cs1 [Famotidine] | 1 (inactive) |
| O=C1c2ccccc2C(=O)C1c1ccccc1 [Phenindione] | 0.982 (inactive) |
| CN1CCN2c3ccccc3Cc3ccccc3C2C1 (stereo not given) [Mianserine hydrochloride] | 0.986 (inactive) |
| CCN1C(=O)NC(c2ccccc2)C1=O (stereo not given) [Ethotoin] | 0.995 (inactive) |
| CC(=O)OCC(=O)[C@@]12OC3(CCCC3)O[C@@H]1C[C@H]1[C@@H]3CCC4=CC(=O)C=C[C@]4(C)[C@@]3(F)[C@@H](O)C[C@@]12C [Amcinonide] | 1.01 (inactive) |
| CCc1cccc(CC)c1NC(=O)CN(CC(=O)O)CC(=O)O [Etifenin] | 0.985 (inactive) |
| COc1ccc(C(Cl)=C(c2ccc(OC)cc2)c2ccc(OC)cc2)cc1 [Chlorotrianisene] | 0.994 (inactive) |
| CC(=O)c1ccc2c(c1)N(CCCN(C)C)c1ccccc1S2 [Acetopromazine maleate salt] | 1 (inactive) |
| CCN1CCCC(OC(=O)C(c2ccccc2)c2ccccc2)C1 (stereo not given) [Piperidolate hydrochloride] | 1.01 (inactive) |
| CCCCOc1ccc(CC(=O)NO)cc1 [Bufexamac] | 0.996 (inactive) |
| NC[C@@H]1O[C@H](O[C@H]2[C@@H](O)[C@H](O[C@@H]3[C@@H](O)[C@H](N)C[C@H](N)[C@H]3O[C@H]3O[C@H](CN)[C@@H](O)[C@H](O)[C@H]3N)O[C@@H]2CO)[C@H](N)[C@@H](O)[C@@H]1O [Neomycin sulfate] | 1.01 (inactive) |
| COc1cc(C(=O)OCCCN2CCCN(CCCOC(=O)c3cc(OC)c(OC)c(OC)c3)CC2)cc(OC)c1OC [Dilazep dihydrochloride] | 1 (inactive) |
| NC1CCN(c2c(F)cc3c(=O)c(C(=O)O)cn(C4CC4)c3c2Cl)C1 (stereo not given) [Clinafloxacin] | 0.00836 (active) |
| CC(=O)O[C@H]1C[C@@]2(C)[C@@H](C[C@@H](O)[C@H]3[C@@]4(C)CC[C@@H](O)[C@@H](C)[C@@H]4CC[C@@]32C)/C1=C(\CCC=C(C)C)C(=O)O [Fusidic acid sodium salt] | 0.997 (inactive) |
| c1cnc(N2CCN(Cc3ccc4c(c3)OCO4)CC2)nc1 [Piribedil] | 1 (inactive) |
| O=C(CCCCC(=O)Nc1c(I)cc(I)c(C(=O)O)c1I)Nc1c(I)cc(I)c(C(=O)O)c1I [Iodipamide] | 0.986 (inactive) |
| COc1ccc2c(c1)C(=O)N(CCc1ccc(S(=O)(=O)NC(=O)NC3CCCCC3)cc1)C(=O)C2(C)C [Gliquidone] | 1 (inactive) |
| CC1(C)S[C@@H]2[C@H](NC(=O)[C@H](C(=O)O)c3ccsc3)C(=O)N2[C@H]1C(=O)O [Ticarcillin sodium] | 0.00595 (active) |
| CCOC(=O)/C=C(C)/C=C/C=C(C)/C=C/c1c(C)cc(OC)c(C)c1C [Etretinate] | 1.01 (inactive) |
| O=C(O)COCCN1CCN(C(c2ccccc2)c2ccc(Cl)cc2)CC1 (stereo not given) [Cetirizine dihydrochloride] | 1 (inactive) |
| CCN(CC)C(C)CN1c2ccccc2Sc2ccccc21 (stereo not given) [Ethopropazine hydrochloride] | 0.972 (inactive) |

— the supplement of paper PMC12350171
